Sampled rows, rich in hits. Any-hit rate of the full collection: about 10%.
GLS inh: blocks human kidney-isoform glutaminase activity | O94925 | GLS enzymatic activity, qHTS titration | Potency, µM (titrated, usually from 45.5 µM), most hits filed as inhibitors | actives 0.21% (n = 410,000) | AID 624170
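Glutamate formation by hKGA was monitored fluorometrically using coupled glutamate oxidase, HRP and Amplex Red. Substrate was added as 1 mM L-glutamine solution; incubation was 30 min at RT after an initial read.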
BAZ2B block: inhibitors of human BAZ2B bromodomain; actives 4.4% (n = 360,000); Q9UIF8; Potency, µM (highest dose often 114 µM), hits mostly inhibitors; AlphaScreen BAZ2B-H3K14Ac peptide displacement; also: nearly all actives have a fitted effect of over 60% in size
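AlphaScreen displacement of biotin-H3(5-23)K14Ac peptide (50 nM final) from BAZ2B (50 nM final) in PBS pH 7.4, 0.01% Tween-20; complex preformed 30 min RT, then compounds (top 110 uM) 30 min RT, beads 20 min dark.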
HP1b binding inh: HP1-beta chromodomain-methylated histone interaction inhibition; actives 0.56% (n = 390,000); AID 540317; AlphaScreen HP1-beta / biotin-H3K9me3 peptide binding; Potency, µM (series often up to 114 µM), hits mostly inhibitors; also: nearly all actives have a fitted effect of over 70% in size
Target sequence (P83916 whole entry, looked up): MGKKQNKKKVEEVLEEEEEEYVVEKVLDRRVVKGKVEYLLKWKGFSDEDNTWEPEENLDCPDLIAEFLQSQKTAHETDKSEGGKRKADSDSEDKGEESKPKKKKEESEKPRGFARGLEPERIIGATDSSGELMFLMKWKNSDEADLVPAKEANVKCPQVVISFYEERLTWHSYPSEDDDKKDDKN
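HP1-beta protein (50 nM final) preincubated 30 min at room temperature with biotinylated H3(1-18)K9me3 peptide (50 nM) in PBS pH 7.4, 0.01% Tween-20, then compound added for 30 min. AlphaScreen streptavidin donor/nickel chelate acceptor beads (10 ug/mL final), 30 min dark, luminescence read.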
G9a inh-1: blocks human histone lysine methyltransferase G9a. G9a H3K9 monomethylation, AlphaScreen, 2 h. Potency, µM (series often up to 102 µM), most hits filed as inhibitors. actives 8.8% (n = 350,000). AID 504332; also: nearly all actives have a fitted effect of over 75% in size
Target sequence (Q96KQ7 913-1193 limits assumed): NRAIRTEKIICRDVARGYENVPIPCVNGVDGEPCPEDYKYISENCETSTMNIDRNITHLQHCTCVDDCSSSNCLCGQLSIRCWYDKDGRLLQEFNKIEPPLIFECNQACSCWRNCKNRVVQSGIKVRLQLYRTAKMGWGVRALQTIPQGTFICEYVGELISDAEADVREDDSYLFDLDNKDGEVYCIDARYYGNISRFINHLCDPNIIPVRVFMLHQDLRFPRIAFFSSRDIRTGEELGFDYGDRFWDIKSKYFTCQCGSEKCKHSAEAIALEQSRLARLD
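G9a (20 nM) preincubated 15 min RT with compounds, then 500 nM biotinylated H3K9 peptide and 20 uM SAM added; 2 h RT reaction. Monomethyl-H3K9 product detected by AlphaScreen with anti-H3K9me1 antibody, streptavidin donor and anti-rabbit IgG acceptor beads.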
JMJD2A Tudor: blocks the human JMJD2A Tudor domain; O75164; AlphaScreen JMJD2A-Tudor / H3K4me3 peptide binding; Potency, µM (titrated, usually from 114 µM), most hits filed as inhibitors; actives 4.4% (n = 390,000); AID 504339; also: nearly all actives have a fitted effect of over 50% in size
JMJD2E confirm: JMJD2E (human) demethylase inhibition, confirmation | shares compounds with JMJD2A Tudor | Recombinant JMJD2E, FDH-coupled NADH fluorescence (FDH is formaldehyde dehydrogenase) | Potency, µM (titrated, usually from 56.8 µM), hits mostly inhibitors | actives 93% (n = 140) | AID 2677
FDH inh: counter-screen for JMJD2E inhibitors: Pseudomonas putida formaldehyde dehydrogenase; shares compounds with JMJD2A Tudor; FDH enzyme assay, NADH fluorescence kinetic; Potency, µM (top dose mostly 56.7 µM), hits mostly inhibitors; actives 10% (n = 140); AID 2680
G9a inh-2: confirmation of human histone methyltransferase G9a inhibitors. actives 89% (n = 370). G9a H3K9 monomethylation, AlphaScreen, 2 h. Potency, µM, usual class: inhibitors. shares compounds with JMJD2A Tudor; also: nearly all actives have a fitted effect of over 65% in size
GLS confirm: confirmation of human glutaminase inhibitors. shares compounds with GLS inh. biochemical glutaminase enzyme inhibition assay. Potency, µM (top dose mostly 46.1 µM), most hits filed as inhibitors. 35 tested, under 10 active. AID 624261; calls by dose curve
GLS HRP counter: inhibits HRP glutamate oxidase coupled readout, glutaminase counter-screen | shares compounds with GLS inh | HRP/glutamate oxidase coupled Amplex Red fluorescence counterscreen | activity change, negative = inhibition, % at 46.1 µM | 35 tested, under 10 active | AID 624262
GLS HEK tox: reduces HEK-293 viability in glutaminase inhibitor counter-screen | HEK-293 viability, CellTiter-Glo luminescence, 24 h | AID 624264 | 35 tested, under 10 active | shares compounds with GLS inh | activity change, negative = cytotoxicity, % at 46.1 µM
A number is an active result; . = inactive; ? = inconclusive; / = no result shown; [ ] = another dose, or the depositor's remark. Unless noted, calls follow the shape of the dose curve; as a rule, active = well fitted curve in the direction sought with a large enough effect; inconclusive = small, poorly fitted or top-dose-only effect, or another doubt; inactive = no such curve, though single readings can be large; an effect the other way counts as inactive or inconclusive.

SMILES	GLS inh	BAZ2B block	HP1b binding inh	G9a inh-1	JMJD2A Tudor	G9a inh-2	others
COc1ccc(OC)c(Nc2nc(=O)c3cccnc3s2)c1	?	56µM	?	0.56µM	18µM	0.45
Cn1nc(C(C)(C)C)cc1C(=O)N1CCCCC1c1cc(C(=O)NCc2cccnc2)no1 (stereo not given)	.	/	/	/	/	/
CC(C)(C)c1ccc(OCC(=O)NC(Cc2c[nH]c3ccccc23)C(=O)O)cc1 (stereo not given)	.	?	.	?	.	/
Cc1cc2n(n1)SC(Nc1cccc3ccccc13)N2 (stereo not given)	.	.	.	0.63µM	50µM	0.71
Nc1ccc(S(=O)(=O)NCc2ccccn2)cc1	.	.	.	.[2.33 µM]	.	/
CN1C(=O)c2ccccc2Sc2ccc(NC(=O)N3CCN(c4ccccc4F)CC3)cc21	.	.	.	.	.	/
O=C(Nc1ccc(N2CCCC2)cc1)c1ccc(Br)o1	.	?	.	2.2µM	?	0.71
CC(=O)N1CCC[C@@]2(CCN(C(c3ccccc3)c3ccccc3)C2)C1	/	/	/	.[12.7 µM]	/	/
CN1CCC(N(C)CC(=O)Nc2cccc(Oc3ccccc3)c2)CC1	.	50µM	.	?	6.3µM	?
CCn1nnnc1NCc1ccc(N2CCCC2)cc1	.	.	?	?	20µM	10
COc1ccc(N2CCN(c3nc(NC(C)(C)C)nc(N4CCCCC4)n3)CC2)cc1	.	3.2µM	?	?	?	13
CC(C)c1ccc(NC(=O)CCC(=O)NCc2ccco2)cc1	.	.	.	.	.	/
COc1ccc(Cl)cc1NC(=O)c1c(NCc2cccnc2)sc2c1CCCC2	.	?	.	?	?	1.8
COc1ccc(N2CCN(Cc3nc(N)nc(Nc4ccc(C)c(Cl)c4)n3)CC2)cc1	.	25µM	.	1.6µM	35µM	7.1
Cc1ccc(NC(=O)CC2SC3=NCCCN3C2=O)c(C)c1 (stereo not given)	.	.	.	0.71µM	.[11.4 µM]	4.5
NC(=O)C1CCN(C(c2ccccc2F)c2nnnn2Cc2ccco2)CC1 (stereo not given)	.	?	.	.[12.7 µM]	.	/
COc1ccc(CN2CCc3c([nH]c4ccccc34)C2)cc1Br	.	14µM	.	?	20µM	5
CCN(CC)c1ccc(NC(=O)c2ccc(Br)o2)cc1	.	50µM	?	2.2µM	45µM	7.1
Cc1ccc(N2CCN(C(=O)CCS(=O)(=O)c3cc4c(cc3Cl)NC(=O)CO4)CC2)c(C)c1	.	.	.	.	.	/
CCC(Sc1nc(-c2ccccc2)cc(=O)[nH]1)C(=O)O (stereo not given)	.	.	.	.	.	/
COCc1cc(CN2CCCC2)c(O)c2ncccc12	.	3.2µM	.	?	8.9µM	/	JMJD2E confirm=7.9µM;FDH inh=.
O=C(O)c1ccccc1NS(=O)(=O)c1cccc(NS(=O)(=O)c2cc(Br)ccc2Br)c1	?	/	.	/	.	/	GLS confirm=?;GLS HRP counter=.;GLS HEK tox=.
CCn1c2ccccc2c2cc(CN3CCN(Cc4cc(OC)c(O)c(OC)c4)CC3)ccc21	.	22µM	?	0.71µM	11µM	18
CCCCOC(=O)Nc1ccc(N(C)C)cc1	.	40µM	?	1.6µM	79µM	1.6
COc1ccc(C2C=C(c3ccccc3)Nc3nc(CCCO)nn32)cc1 (stereo not given)	.	.	.	?	.	/
SMILES	GLS inh	BAZ2B block	HP1b binding inh	G9a inh-1	JMJD2A Tudor	G9a inh-2	others
CC1CC(C)CN(CCC(=O)Nc2cccc(Cl)c2)C1 (stereo not given)	.	.	.	.[2.33 µM]	.	/
O=C(CN1CCN(c2ccc(O)cc2)CC1)Nc1ccccc1C(=O)NCCc1ccccc1	.	.	?	?	?	1.3
COCC(=O)Nc1ccc(N(C)C)cc1	.	.	.	2.5µM	.	3.2
CC1(c2nc3ccccc3[nH]2)c2ccccc2C(=O)N1Cc1ccccn1 (stereo not given)	.	/	/	/	/	/
COc1ccc(CN2C(=O)Cc3c2nc(N)c2c(N)nc(N4CCOCC4)c(C#N)c32)cc1	.	.	.	.[12.7 µM]	.	/
CSc1ncc(C(=O)NCc2ccc(F)cc2)c(-c2ccccc2)n1	.	.	.	.	.	/
CCCOc1ccc(C(=O)Nc2ccc(N(C)C)cc2)cc1	.	.	.	?	.	1
CC1=C(C(=O)NCc2ccc(Cl)cc2)C2(CCC(C)CC2)OC1=O (stereo not given)	.	.	.	.	.	/
Cc1oc2c(cc(NS(=O)(=O)c3ccc(Cl)cc3)c3ccccc32)c1C(=O)O	16µM	.	.	.[0.501 µM]	?	/	GLS confirm=?;GLS HRP counter=.;GLS HEK tox=.
Cc1ccc(S(=O)(=O)c2cn(Cc3ccccc3)c3cc(N4CCCC4)c(F)cc3c2=O)cc1C	.	.	.	.	.	/
CCn1cc(C(=O)NCCN(CC(C)C)CC(C)C)c(=O)c2cc(S(=O)(=O)N(C)C3CCCCC3)ccc21	.	/	.	.	.	/
COc1cccc(CCNC(=O)c2ccc(C#N)cc2)c1	.	.	.	/	.	/
CCn1c2ccccc2c2cc(CN3CCN(Cc4ccc(Cl)cc4)CC3)ccc21	.	16µM	?	0.5µM	7.9µM	22
CN(C)c1ccc(NC(=O)CCCc2ccccc2)cc1	.	45µM	?	1.3µM	?	2.5
O=C(CSc1ncn[nH]1)c1cccc([N+](=O)[O-])c1	.	.	.	25µM	28µM	/	JMJD2E confirm=10µM;FDH inh=0.89µM
CN(C)c1ccc(NC(=O)COC(=O)CCC(=O)c2ccc(F)cc2)cc1	.	?	.	2.5µM	?	7.1
O=C(CN1CCN(c2ccc(F)cc2)CC1)N1CCC(Cc2ccccc2)CC1	.	35µM	?	?	11µM	16
O=C(C1CCCO1)N1CCN(Cc2c(O)ccc3ccccc23)CC1 (stereo not given)	.	.	.	1.4µM	79µM	0.36
CC(=O)NC(CC(=O)NCCc1ccccc1)c1ccccc1 (stereo not given)	.	.	.	.	.	/
CCc1ccc(N2CC(C(=O)OCc3csc(CC(=O)Nc4ccccc4C)n3)CC2=O)cc1 (stereo not given)	.	.	.	.[12.7 µM]	.	/
Cc1ccc(/C=C/C(=O)Nc2ccncc2)o1	.	.	.	?	?	/
